Bioassay records from PubChem.
Hits are enriched below; roughly 1.5% of the tested compounds scored in any of these assays.
LANA-H2A inh: blocks KSHV LANA binding to histone H2A/H2B | Q9QR71 | cell-free LANA-H2A/H2B peptide, fluorescence polarization | inhibition, % (concentration not given with the values) | actives 0.6% (n = 320,000) | AID 2629; in the data active = inhibition mostly above about 10%, no sharp cut-off; inactive = mostly below about 6.7%
E coli Lon inh: E. coli protease La inhibition; purified E. coli Lon protease, fluorescence polarization; inhibition, % at 7.94 µM; actives 0.42% (n = 360,000); AID 602123; in the data active = inhibition above about 13%, passing the limit was not always enough;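 also: 0% = enzyme with probe and DMSO and 100% = no enzyme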
GLD-1 RNA inh: GLD-1-TGE RNA interaction inhibition (C. elegans). actives 0.44% (n = 320,000). AID 2280. inhibition, % at 5.96 µM. purified GLD-1 + fluorescein TGE RNA, fluorescence polarization;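 active = percent inhibition above a per-plate cutoff, the plate mean of test compounds plus 3 SD, cut at about 30% in these data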;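 also: 0% = DMSO wells with GLD-1 and probe and 100% = wells lacking GLD-1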
Keap1 Nrf2 FP: Keap1-Nrf2 (human) interaction inhibition; Q14145; Keap1 Kelch-Nrf2 peptide fluorescence polarization, 1536-well; inhibition, % at 9.4 µM; actives 0.15% (n = 340,000); AID 504523; in the data active = inhibition above about 12%;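 also: human Keap1 Kelch domain with fluorescein labeled Nrf2 9mer peptide probe; 0% = neutral control wells and 100% = peptide positive control; higher means more block of Keap1 binding to Nrf2 peptide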
EBV gp42 block: inhibitors of Epstein-Barr virus glycoprotein 42 | inhibition, % (tested at 21.74 µM) | Fluorescence polarization binding assay, mP read-out | AID 1085 | actives 0.42% (n = 220,000) | Q1HVG2; in the data active = inhibition above about 50%
LANA DNA inh: KSHV C-LANA DNA binding inhibition. MBP-C-LANA/FAM-LBS DNA binding, fluorescence polarization. AID 504423. actives 0.078% (n = 340,000). inhibition, % at 9 µM;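 active = highest replicate inhibition at or above 60% at 9 µM, even if other replicates fall short; inactive = all replicates below 60% inhibition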;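 also: 0% = neutral control wells and 100% = 4 µM acridine orange control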
* hit, by the source's call; . = no result shown; + = active, no number; ! = not active in a repeat.

SMILES	LANA-H2A inh	E coli Lon inh	GLD-1 RNA inh	Keap1 Nrf2 FP	EBV gp42 block	LANA DNA inh
CCNC(=O)N1c2ccc(OCC)cc2C(C)=CC1(C)C	4	14	68*	1	-13	-8
O=C(CC1CCCCC1)OCn1nnc2ccccc2c1=O	-1	5	3	-2	-6	1
O=C1CCC/C(=N/NC(=O)c2sc3ccccc3c2Cl)C1	-4	-71	103*	-16	-71	16
N#CCc1cnc2ccccc2n1	5	3	60*	-5	-6	1
COc1cc(-c2ccc(Nc3ccccc3C(=O)O)c(OC)c2)ccc1Nc1ccccc1C(=O)O	.	1	.	-2	69*	54
CN1CCN(C(=O)c2ccc3c(c2)N(Cc2ccc(Cl)cc2)C(=O)c2ccccc2S3=O)CC1 (stereo unspecified)	-5	-1	-4	-3	-13	-3
CC1=CC2=NC(=O)/C(=C/c3coc4ccc(Cl)cc4c3=O)C(=N)N2O1	-16	-300	-30	-62	-36	-9
CC(=O)C[C@@H](O)CC(=O)[C@@H]1OC(=O)CCCCCCCCc2ccccc21	9.2*	-12	8	-1	.	0
Cc1[nH]c(=O)c(C#N)c(C)c1[N+](=O)[O-]	13*	-2	4	-2	-7	0
CCOC(=O)N1CCN(C(=O)c2cc3cc(C)ccc3[nH]2)CC1	13*	6	5	3	.	0
CN(C)c1ccc(/C=N/NC(=O)CNC(=O)c2ccc3c(c2)OCCO3)cc1	25*	-3	1	-4	2	-2
CCOc1ccc(/C=N/OCC(=O)Nc2cc(C)on2)cc1	21*	-1	3	-5	-3	1
Cc1cccc(NC(=O)CSc2cccc3cccnc23)c1	5	1	4	-6	.	0
COc1cccc(-n2cc(C(=O)NCCCOC(C)C)c3ccccc3c2=O)c1	-1	-6	1	-6	.	120*
COc1cccc(C(=O)N2CCC[C@H]2C(=O)N2CCC[C@H]2C(=O)NCc2ccccn2)c1	.	-4	.	.	.	.
O=C(NC1CCCCC1)c1cccc2c1C(=O)c1ccc(N3CCC(Cc4ccccc4)CC3)cc1S2(=O)=O	1	-379	62*	-5	.	8
Cc1ccc(/C=c2\sc3nc(-c4cccnc4)nn3c2=O)cc1	2	1	-1	-2	86*	-2
COc1ccc(NC(=O)CN(C)C(=O)C(Sc2ccccc2)c2ccccc2)cc1 (stereo unspecified)	60*	-3	5	-1	.	2
Oc1ccc(CCNc2c3ccccc3nc3ccccc23)cc1O	14*	-3	0	-6	.	-8
CCOc1ccccc1OCCOc1ccc(F)cc1	26*	-3	-1	-1	-7	0
CCC(=O)NCCn1c(C)cc2ccccc21	2	5	25	5	-1	1
Cc1cc(OC(=O)c2ccc(S(=O)(=O)N3CCOCC3)cc2)c([N+](=O)[O-])c(=O)[nH]1	.	-6	.	1	5	-2
Nc1ccc(-c2c3ccc(=O)cc-3oc3cc(O)ccc23)cc1C(=O)O	38*	-117	64*	26*	.	110*
F[B-](F)(F)c1cnc2ccccc2c1	.	2	.	-2	.	2
O=C(O)c1ccc2c(=O)n3c(nc2c1)/C(=C/c1ccc(C(F)(F)F)cc1)CC3	-2	7	0	3	.	0
SMILES	LANA-H2A inh	E coli Lon inh	GLD-1 RNA inh	Keap1 Nrf2 FP	EBV gp42 block	LANA DNA inh
O=C(c1ccc(Cn2c(=S)[nH]c3ccc(Br)cc3c2=O)cc1)N1CCN(C2CCCCC2)CC1	10*	-1	-2	-3	5	0
Cc1ccc(NC(=O)CN(C)C(=O)Cn2ncc(Cl)c(Cl)c2=O)cc1	+	2	5	2	-1	-1
CN(CCNC(=O)c1c[nH]c2c1ccc1ccccc12)CCNC(=O)c1c[nH]c2c1ccc1ccccc12	.	-13	.	-4	.	-1
CSCC(C)N1CCC(n2nccc2NC(=O)CCc2ccccc2)CC1 (stereo unspecified)	.	4	.	7	.	8
COc1ccc(-c2nnc(NC(=O)C3CCCN3S(=O)(=O)c3cccs3)o2)cc1 (stereo unspecified)	-1	0	5	0	.	1
CSCC(C)N1CCC(n2nccc2NC(=O)CCCc2ccccc2)CC1 (stereo unspecified)	4	3	45*	3	.	24
Cc1nn(S(=O)(=O)c2ccc(Cl)cc2)c(C)c1Sc1ccc([N+](=O)[O-])cc1	12*	3	-3	8	-1	0
O=C(N=c1ccn(-c2nc3ccccc3nc2NS(=O)(=O)c2ccc(Cl)cc2)cc1)c1ccccc1Cl	15*	.	6	.	43	.
CCCn1c(=N)c(C(=O)NC2CCCC2)cc2c(=O)n3cccc(C)c3nc21	5	-7	2	5	-16	0
Nc1c(OS(=O)(=O)c2ccccc2)cccc1OS(=O)(=O)c1ccccc1	.	1	.	.	.	.
CC1=C(C#N)C(=O)OC(C)(C)C1	8	-2	63*	19*	15	34
Cc1ccc(Cn2c(C(C)Nc3nc(-c4ccc(C)cc4)cs3)nc3cc(Cl)c(Cl)cc32)cc1 (stereo unspecified)	-1	1	-2	1	.	0
CCCCc1nc2cc(C(=O)N3CCCCC3C(=O)OC)ccc2o1 (stereo unspecified)	4	12	5	-1	.	2
COCCn1c(=S)[nH]c2cc(C(=O)N3CCN(C4CCCCC4)CC3)ccc2c1=O	.	-5	.	.	.	.
COc1cc(CCC(=O)N2CCN(c3ncccn3)CC2)cc(OC)c1OC	0	0	2	0	86*	2
COc1ccc(OC)c(/C=C/c2[nH]c(=O)[nH]c(=O)c2[N+](=O)[O-])c1	.	-11	.	-1	.	-1
